Assay outcomes from PubChem BioAssay.
D1 ag: human D1 receptor agonism | P21728 | HEK293 T-REx D1 cells, calcium flux, agonist mode | activation, % at 2 µM | hit rate 1% among 360,000 | AID 504660
Target sequence (P21728 whole entry, looked up): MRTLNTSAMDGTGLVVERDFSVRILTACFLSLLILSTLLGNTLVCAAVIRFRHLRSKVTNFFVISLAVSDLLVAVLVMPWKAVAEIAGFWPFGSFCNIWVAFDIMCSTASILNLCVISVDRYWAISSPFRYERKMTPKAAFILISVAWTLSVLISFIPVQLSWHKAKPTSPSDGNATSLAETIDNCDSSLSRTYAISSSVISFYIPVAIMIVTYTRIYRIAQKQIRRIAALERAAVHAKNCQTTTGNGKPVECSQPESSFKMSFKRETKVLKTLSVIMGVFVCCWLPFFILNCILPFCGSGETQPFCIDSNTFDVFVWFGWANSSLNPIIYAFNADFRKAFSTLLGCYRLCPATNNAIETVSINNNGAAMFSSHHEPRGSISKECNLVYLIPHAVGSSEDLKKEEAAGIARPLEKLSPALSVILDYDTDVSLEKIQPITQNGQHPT
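Agonism was scored from calcium flux recorded over 180 s (1 read/s) after pintool compound addition, following a 10-cycle baseline. Cells were inducible force-coupled HEK293 TREx D1, plated overnight at 30 C and loaded with no-wash calcium dye.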
D1 PAM: enhances dopamine response at the human D1 receptor | AID 504651 | HEK293 TREx D1 cells, calcium flux, dopamine EC20 potentiation | hit rate 0.036% among 360,000 | potentiation, % at 10 µM | P21728; in the data active = potentiation above about 30%
TRHR enhancer: allosterically enhances the human TRH receptor | P34981 | TRHR cells, fluo-8 calcium fluorescence, EC20 TRH enhancement | enhancement, % at 2 µM | hit rate 0.66% among 360,000 | AID 493056; in the data active = enhancement above about 30%
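TRHR-expressing cells loaded with fluo-8 calcium dye were read kinetically (ex 480/em 530) during compound addition, then stimulated with an EC20 of TRH (10 nM final). Enhancement of the Gq-mediated intracellular calcium response was scored.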
TRHR agonist: activates the human TRH receptor. TRHR cells, calcium flux fluo-8, FDSS agonist mode. activation, % at 2 µM. hit rate 0.18% among 360,000. AID 493084
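TRHR-expressing cells, plated overnight in medium with 10% serum, were loaded with fluo-8 calcium dye at room temperature. After a 10 s baseline, library compound was pin-added and calcium release was recorded kinetically (ex 480/em 530) as agonist response.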
D1 antag: blocks dopamine activation of the human D1 receptor | hit rate 3.2% among 360,000 | activity change, negative = inhibition, % at 10 µM | AID 504652 | P21728 | HEK293 TREx D1 cells, calcium flux, dopamine EC80; active compounds read low; in the data active = activity change below about -30%
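Antagonism measured as reduced calcium response to an EC80 dopamine addition following 180 s compound pre-read; cells were inducible HEK293 Trex D1 plated overnight at 30 C, read kinetically at 1 cycle/sec.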
Numbers stand for hits. Shown are actives, neighbours in structure and some others; about 4.7% of the full set was active somewhere. Cut-off read from the data, not from the text of the source, unless noted: active = activation above about 30%; inactive = the rest.

How did Cc1ccc(Cn2c(SCc3ccc(C(=O)O)cc3)nc3cccnc32)cc1 do in these assays?
D1 ag: inactive; D1 PAM: inactive; TRHR enhancer: inactive; TRHR agonist: inactive; D1 antag: inactive

What do the screens show for `COc1ccc(CNC(=O)c2ccc(NC(=O)C3=CSCCO3)cc2)cc1`?
D1 ag: inactive; D1 PAM: inactive; TRHR enhancer: 34.4; TRHR agonist: inactive; D1 antag: inactive

How did CCC1=Nc2cc(C(=O)NC3CCCC3)ccc2Sc2ccc(Cl)cc21 do in these assays?
D1 ag: inactive; D1 PAM: inactive; TRHR enhancer: inactive; TRHR agonist: inactive; D1 antag: -34

What do the screens show for `CN(C)CCNc1nc(S(=O)(=O)c2ccccc2)c(Cl)s1`?
D1 ag: inactive; D1 PAM: inactive; TRHR enhancer: inactive; TRHR agonist: inactive; D1 antag: inactive

How did Cc1ccc(C(=O)Nc2ccc3c(c2)N(C)C(=O)c2ccccc2S3)cc1 do in these assays?
D1 ag: inactive; D1 PAM: inactive; TRHR enhancer: inactive; TRHR agonist: inactive; D1 antag: inactive

How did O=C(O)c1ccc(S(=O)(=O)N[C@H](Cc2ccc(O)cc2)C(=O)O)cc1 do in these assays?
D1 ag: inactive; D1 PAM: inactive; TRHR enhancer: inactive; TRHR agonist: inactive; D1 antag: inactive

How did COc1ccc(C)cc1Nc1n[n+](C)c(-c2c3ccccc3cc3ccccc23)s1 do in these assays?
D1 ag: inactive; D1 PAM: inactive; TRHR enhancer: inactive; TRHR agonist: inactive; D1 antag: inactive

Results for CCN1/C(=C/c2ccc3cc(C)ccc3[n+]2CC)Sc2ccccc21 ?
D1 ag: inactive; D1 PAM: inactive; TRHR enhancer: inactive; TRHR agonist: 50; D1 antag: inactive

How did CC1CCN(C(=O)c2ccc3c(c2)N(Cc2ccccc2F)C(=O)c2ccccc2S3(=O)=O)CC1 do in these assays?
D1 ag: inactive; D1 PAM: inactive; TRHR enhancer: inactive; TRHR agonist: inactive; D1 antag: inactive

How did COc1ccc(NC(=O)Cn2c(=O)cnc3ccccc32)cc1S(=O)(=O)N1CCCCC1 do in these assays?
D1 ag: inactive; D1 PAM: inactive; TRHR enhancer: inactive; TRHR agonist: inactive; D1 antag: -48

Results for c1coc(-c2nc3ccccn3c2Nc2ccc3c(c2)OCCO3)c1 ?
D1 ag: inactive; D1 PAM: inactive; TRHR enhancer: inactive; TRHR agonist: inactive; D1 antag: -49

What do the screens show for `Cc1ccc(C)c(S(=O)(=O)c2nnn3c2nc(NC2CCCC2)c2sccc23)c1`?
D1 ag: inactive; D1 PAM: inactive; TRHR enhancer: inactive; TRHR agonist: inactive; D1 antag: inactive

Results for COC(=O)Cc1ccc(NC(=O)c2ccc(Br)o2)cc1 ?
D1 ag: inactive; D1 PAM: inactive; TRHR enhancer: inactive; TRHR agonist: inactive; D1 antag: inactive

How did Cc1n[nH]c(=S)n1/N=C/c1ccccc1OCc1ccc(Cl)cc1 do in these assays?
D1 ag: inactive; D1 PAM: inactive; TRHR enhancer: inactive; TRHR agonist: inactive; D1 antag: -86.8

What do the screens show for `O=S(=O)(c1cnc[nH]1)N1CCCCCC1`?
D1 ag: inactive; D1 PAM: inactive; TRHR enhancer: inactive; TRHR agonist: inactive; D1 antag: -45

How did CC1CCCN(CC(O)COc2ccc(-c3ccccc3)cc2)C1 (stereo not drawn) do in these assays?
D1 ag: 41.6; D1 PAM: inactive; TRHR enhancer: inactive; TRHR agonist: inactive; D1 antag: inactive

How did CCCCn1c(=O)[nH]c2nc3cc(N)ccc3nc2c1=O do in these assays?
D1 ag: 207; D1 PAM: inactive; TRHR enhancer: inactive; TRHR agonist: 108; D1 antag: inactive

Results for Nc1nc(-c2ccccn2)nc(N)c1Cc1ccccc1F ?
D1 ag: inactive; D1 PAM: inactive; TRHR enhancer: inactive; TRHR agonist: inactive; D1 antag: inactive

How did COc1ccc(-n2cc(CN3CCC(OC)CC3)c(-c3cccc(F)c3)n2)cc1 do in these assays?
D1 ag: inactive; D1 PAM: inactive; TRHR enhancer: inactive; TRHR agonist: inactive; D1 antag: inactive

Results for CCOc1ccc(NC(=O)C(Cc2ccccc2)NS(=O)(=O)c2ccc3c(c2)oc(=O)n3C)cc1 (stereo not drawn) ?
D1 ag: inactive; D1 PAM: inactive; TRHR enhancer: inactive; TRHR agonist: inactive; D1 antag: inactive

How did CCOC(=O)c1ccc(NC(=O)CSc2cc(-c3ccccc3)nc(C)n2)cc1 do in these assays?
D1 ag: inactive; D1 PAM: inactive; TRHR enhancer: inactive; TRHR agonist: inactive; D1 antag: inactive
